According to PubChem BioAssay (NCATS):
“And” between values parts separate entries of the source, which are not always exact repeats. Identical values can stand only once. Results filed as inconclusive are left out. The source made the active and inactive calls. Unless noted, calls come from the whole dose curve; as a rule, active = well fitted curve in the direction sought with a large enough effect; inconclusive = small, poorly fitted or top-dose-only effect, or another doubt; inactive = no such curve, though single readings can be large; an effect the other way counts as inactive or inconclusive.

How the values were obtained:
[1] = AP1 Signaling Pathway (AID 357; active = well fitted curve in either direction with a large enough effect, not every such curve was filed as active;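 note: ME-180 reporter cells stimulated with EGF at its EC50 level; % is set by controls: 0 for no effect and ±100 for the full control effect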)
In short: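 A ratiometric CCF4 readout (405 nm excitation; 460 and 530 nm emission) quantified AP-1-driven beta-lactamase in ME-180 cells after 5 h with compound and EC50 EGF; AC50 values were derived for activators and inhibitors.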

[2] = NFAT Signaling Pathway (AID 444; active = well fitted curve in either direction with a large enough effect, not every such curve was filed as active;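 note: carbachol stimulus at about its EC50 of 1 µM final; % is set by controls: 0 for no effect and ±100 for the full control effect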); settings: Jurkat NFAT-bla M1, carbachol, beta-lactamase ratio, 5 h
In short: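 Jurkat cells with NFAT-driven β-lactamase reporter and co-expressed M1 receptor, stimulated with carbachol (final 1 uM, ~EC50), compound titration, 5 h at 37 °C. CCF4 loaded 1 h at RT; 460/530 nm ratio gave %activity and AC50.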

[3] = Stat Signaling Pathway (AID 446; active = well fitted curve in either direction with a large enough effect, not every such curve was filed as active;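 note: ME-180 cervical cancer cells given 40 pM IL-6 alongside compound; SIE-controlled beta-lactamase reporter measured as 460/530 nm FRET emission ratio; % is set by controls: 0 for no effect and ±100 for the full control effect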)
In short: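 FRET read-out (405 nm excitation, 460/530 nm emission) of a beta-lactamase reporter under a STAT-inducible element in ME-180 cervical carcinoma cells. Cells with compound receive 40 pM IL-6 for 5 h. Values are normalised to AC90 stimulation and AC90 JAK-inhibitor controls.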

[4] = biological target: Glucocorticoid receptor (Homo sapiens) (UniProt P04150); assay: GR-GFP Redistribution (AID 450;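 active = compounds whose dose series gives a full or clear partial fitted curve of increased nuclear translocation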; note: potency is the fitted concentration of half-maximal effect); settings: U2OS GR-GFP nuclear translocation, laser cytometry, 2 h
Chain of Glucocorticoid receptor (Homo sapiens) (P04150 whole entry, looked up, the tested form may be a part): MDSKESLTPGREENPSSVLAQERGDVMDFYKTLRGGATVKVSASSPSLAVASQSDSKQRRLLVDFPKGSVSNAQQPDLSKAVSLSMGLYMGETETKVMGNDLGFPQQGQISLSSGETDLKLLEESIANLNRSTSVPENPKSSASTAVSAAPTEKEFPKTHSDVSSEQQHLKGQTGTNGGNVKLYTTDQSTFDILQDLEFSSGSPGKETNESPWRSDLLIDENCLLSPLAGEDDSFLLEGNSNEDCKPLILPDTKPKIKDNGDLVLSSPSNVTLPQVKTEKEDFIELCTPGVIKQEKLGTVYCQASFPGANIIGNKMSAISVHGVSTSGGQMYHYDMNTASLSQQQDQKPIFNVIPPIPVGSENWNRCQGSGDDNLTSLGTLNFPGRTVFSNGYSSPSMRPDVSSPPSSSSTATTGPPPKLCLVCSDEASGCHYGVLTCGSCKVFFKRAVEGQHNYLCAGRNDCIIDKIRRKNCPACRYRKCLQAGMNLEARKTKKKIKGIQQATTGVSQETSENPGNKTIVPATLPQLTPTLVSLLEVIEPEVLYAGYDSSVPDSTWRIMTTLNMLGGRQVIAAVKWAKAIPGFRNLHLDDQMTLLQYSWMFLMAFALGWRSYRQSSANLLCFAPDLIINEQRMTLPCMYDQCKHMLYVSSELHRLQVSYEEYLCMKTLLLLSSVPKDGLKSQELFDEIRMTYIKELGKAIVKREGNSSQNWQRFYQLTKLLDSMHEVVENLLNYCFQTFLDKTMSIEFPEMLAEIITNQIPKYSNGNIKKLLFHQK

[5] = biological target: Glucocorticoid receptor (Homo sapiens) (UniProt P04150); assay: GR-EFC Redistribution (AID 451; calls by dose curve; note: potency is the fitted concentration of half-maximal effect); settings: CHO-K1 GR-EFC translocation, beta-gal luminescence, 2 h
In short: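 CHO-K1 cells expressing nuclear EA and GR-ED fragments of b-gal; compounds titrated up to 46 uM final, 2 h at 37 C. GR nuclear translocation read as complemented b-gal luminescence after 1 h RT detection.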

[6] = biological target: Mitogen-activated protein kinase 10 (Mus musculus) (UniProt Q61831); assay: JNK3 AlphaScreen Assay (AID 530; active = well fitted curve in either direction with a large enough effect, not every such curve was filed as active;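 note: kinase came from lysate of stimulated human HepG2 cells; signal reports phosphorylation of biotinylated GST-cJun 1-79 at Ser73 with 10 µM ATP; % is set by controls: 0 for no effect and ±100 for the full control effect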)
In short: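 HepG2 lysate (IL-1b/TNFa pre-activated) + biotin-GST-cJun 1-79 + anti-pSer73 cJun; cpd titration, 15 min RT; ATP 10 uM start; Tris pH 7.6, MgCl2, DTT, vanadate; beads in EDTA buffer; AlphaScreen.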

[7] = biological target: 3',5'-cyclic-AMP phosphodiesterase 4B (Homo sapiens) (UniProt Q07343); assay: qHTS Assay for Inhibitors of PDE-IV (AID 607; active = well fitted activation curve with a large enough effect in the main read-out, with a control signal flat, not every such curve was filed as active; note: % of control where 0% means no effect)
Chain of 3',5'-cyclic-AMP phosphodiesterase 4B (Homo sapiens) (Q07343 whole entry, looked up): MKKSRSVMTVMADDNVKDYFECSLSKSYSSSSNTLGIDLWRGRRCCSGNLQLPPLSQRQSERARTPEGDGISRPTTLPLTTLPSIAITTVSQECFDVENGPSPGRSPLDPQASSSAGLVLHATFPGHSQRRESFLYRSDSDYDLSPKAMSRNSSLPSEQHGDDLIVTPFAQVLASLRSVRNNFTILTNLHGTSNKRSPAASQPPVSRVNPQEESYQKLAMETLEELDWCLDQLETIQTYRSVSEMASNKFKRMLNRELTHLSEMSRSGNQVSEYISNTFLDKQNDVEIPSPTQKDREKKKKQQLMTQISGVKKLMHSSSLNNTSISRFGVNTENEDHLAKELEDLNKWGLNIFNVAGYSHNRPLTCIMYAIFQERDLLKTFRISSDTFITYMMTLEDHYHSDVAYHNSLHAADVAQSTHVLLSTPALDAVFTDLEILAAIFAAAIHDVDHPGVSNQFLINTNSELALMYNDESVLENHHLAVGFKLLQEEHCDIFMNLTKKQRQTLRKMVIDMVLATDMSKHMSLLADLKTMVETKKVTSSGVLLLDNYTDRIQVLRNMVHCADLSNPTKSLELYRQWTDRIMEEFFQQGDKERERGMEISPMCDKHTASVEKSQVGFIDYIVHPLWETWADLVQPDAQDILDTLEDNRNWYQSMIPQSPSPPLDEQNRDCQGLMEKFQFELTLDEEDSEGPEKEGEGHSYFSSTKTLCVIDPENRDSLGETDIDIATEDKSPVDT
In short: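 Cell-based read-out of cAMP via a modified cyclic nucleotide-gated channel and membrane potential dye (535/590 nm) in HEK293 cells expressing PDE4 endogenously. Compounds tested up to 22.9 uM final; 100 uM RO 20-1724 reference.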

[8] = qHTS Assay for Lipid Storage Modulators (AID 1519; calls by dose curve); settings: Drosophila S3 cells, BODIPY lipid droplet/cell ratio, laser cytometry, cells loaded with oleic acid; for activity change, negative = inhibition: at 25.7 µM (top of the series)
In short: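 Cells seeded at 5,000 per well were treated with compounds over a concentration series and loaded with oleic acid (400 uM, as added). Lipid droplet fluorescence (488 nm excitation, 500-530 nm channel) was read by laser-scanning cytometry and normalized to 20 uM Triacsin C.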

[9] = biological target: ATP-dependent 6-phosphofructokinase (Trypanosoma brucei brucei) (UniProt O15648); assay: qHTS Assay to Find Inhibitors of T. brucei phosphofructokinase: hit validation (AID 492961)
Chain of ATP-dependent 6-phosphofructokinase (Trypanosoma brucei brucei) (O15648 whole entry, looked up): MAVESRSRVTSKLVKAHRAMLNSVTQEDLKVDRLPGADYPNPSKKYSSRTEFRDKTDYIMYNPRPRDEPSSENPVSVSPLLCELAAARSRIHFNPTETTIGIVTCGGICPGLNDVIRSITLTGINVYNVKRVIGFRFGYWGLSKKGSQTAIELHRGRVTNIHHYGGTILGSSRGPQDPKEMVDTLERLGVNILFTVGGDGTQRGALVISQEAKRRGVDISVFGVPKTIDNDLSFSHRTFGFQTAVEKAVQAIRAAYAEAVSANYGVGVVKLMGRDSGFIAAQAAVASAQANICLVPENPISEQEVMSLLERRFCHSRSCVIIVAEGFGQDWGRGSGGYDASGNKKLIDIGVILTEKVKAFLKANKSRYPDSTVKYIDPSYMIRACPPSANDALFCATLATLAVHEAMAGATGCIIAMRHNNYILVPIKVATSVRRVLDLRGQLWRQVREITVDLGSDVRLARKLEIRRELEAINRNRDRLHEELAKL
In short: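 Compounds titrated; %activity normalized to 0x and 1x enzyme controls, curve-fitted. Readout: ADP-Glo luminescence after 45 min room-temperature reaction of 1.25 nM PFK, 0.1 mM ATP, 0.5 mM F6P, pH 8.0.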

[10] = biological target: Luciferin 4-monooxygenase (Photinus pyralis) (UniProt P08659); assay: Biochemical firefly luciferase enzyme assay for NPC (AID 624030);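 note: purified P. pyralis luciferase at 10 nM with luciferin and ATP substrate; 0% = DMSO and -100% = full luciferase inhibition by PTC124 control; nearly all actives have a fitted effect of over 70% in size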
Chain of Luciferin 4-monooxygenase (Photinus pyralis) (P08659 whole entry, looked up): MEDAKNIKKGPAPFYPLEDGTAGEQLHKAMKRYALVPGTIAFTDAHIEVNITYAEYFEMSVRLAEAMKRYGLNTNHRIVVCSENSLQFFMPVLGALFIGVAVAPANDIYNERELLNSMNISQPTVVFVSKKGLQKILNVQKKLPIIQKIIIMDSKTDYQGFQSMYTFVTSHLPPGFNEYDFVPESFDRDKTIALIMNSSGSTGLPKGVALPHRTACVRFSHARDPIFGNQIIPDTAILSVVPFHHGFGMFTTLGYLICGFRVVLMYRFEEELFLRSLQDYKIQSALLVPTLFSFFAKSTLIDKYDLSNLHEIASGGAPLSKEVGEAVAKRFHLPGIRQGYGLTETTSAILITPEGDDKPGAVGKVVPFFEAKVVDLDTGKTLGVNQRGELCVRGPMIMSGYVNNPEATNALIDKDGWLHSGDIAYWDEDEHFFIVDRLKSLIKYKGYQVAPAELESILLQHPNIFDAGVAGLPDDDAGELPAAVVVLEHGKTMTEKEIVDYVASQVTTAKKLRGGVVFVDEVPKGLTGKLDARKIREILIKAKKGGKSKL
In short: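 Purified P. pyralis luciferase at 10 nM in 50 mM Tris Acetate (final), luminescence read within 5 minutes of enzyme addition to compounds. Activity normalised to PTC124 versus DMSO; concentration-response curves classed by r2, magnitude and activity.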

[11] = qHTS profiling for inhibitors of Plasmodium falciparum proliferation (AID 504749); note: nearly all actives have a fitted effect of over 60% in size; note: potency is the fitted concentration of half-maximal effect;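 for activity, negative = inhibition: 0% = DMSO vehicle and full inhibition = artemisinin control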; settings: P. falciparum in erythrocytes, SYBR Green DNA, 72 h
In short: (§1)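 SYBR Green fluorescence (ex 485 nm, em 535 nm) reports parasite DNA after 72 h compound exposure of infected red cells at 0.3% parasitemia, 2.5% hematocrit; signal normalized to 0.29 uM artemisinin and vehicle wells.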

C2A = assay: as above; settings: P. falciparum in erythrocytes, SYBR Green DNA, 72 h; series mostly up to 12.8 µM
In short: as §1

CP238 = assay: as above; settings: P. falciparum in erythrocytes, SYBR Green DNA, 72 h; series mostly up to 12.8 µM
In short: as §1

CP252 = assay: as above; settings: P. falciparum in erythrocytes, SYBR Green DNA, 72 h; series mostly up to 12.8 µM
In short: as §1

DIV14 = assay: as above; settings: P. falciparum in erythrocytes, SYBR Green DNA, 72 h; series mostly up to 12.8 µM
In short: as §1

JCK = assay: as above; settings: P. falciparum in erythrocytes, SYBR Green DNA, 72 h; series mostly up to 12.8 µM
In short: as §1

N140 = assay: as above; settings: P. falciparum in erythrocytes, SYBR Green DNA, 72 h; series mostly up to 12.8 µM
In short: as §1

SC27B = assay: as above; settings: P. falciparum in erythrocytes, SYBR Green DNA, 72 h; series mostly up to 12.8 µM
In short: as §1

W2 = assay: as above; settings: P. falciparum in erythrocytes, SYBR Green DNA, 72 h; series mostly up to 12.8 µM
In short: as §1

[12] = biological target: Ubiquitin carboxyl-terminal hydrolase 1 (Homo sapiens) (UniProt O94782); assay: Inhibitors of USP1/UAF1: Pilot qHTS (AID 504865);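 note: rhodamine fluorescence freed from ubiquitin-rhodamine substrate followed over time; top concentration of the series differs between compounds; % is set by controls: 0 for no effect and ±100 for the full control effect; nearly all actives have a fitted effect of over 35% in size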
Chain of Ubiquitin carboxyl-terminal hydrolase 1 (Homo sapiens) (O94782 whole entry, looked up): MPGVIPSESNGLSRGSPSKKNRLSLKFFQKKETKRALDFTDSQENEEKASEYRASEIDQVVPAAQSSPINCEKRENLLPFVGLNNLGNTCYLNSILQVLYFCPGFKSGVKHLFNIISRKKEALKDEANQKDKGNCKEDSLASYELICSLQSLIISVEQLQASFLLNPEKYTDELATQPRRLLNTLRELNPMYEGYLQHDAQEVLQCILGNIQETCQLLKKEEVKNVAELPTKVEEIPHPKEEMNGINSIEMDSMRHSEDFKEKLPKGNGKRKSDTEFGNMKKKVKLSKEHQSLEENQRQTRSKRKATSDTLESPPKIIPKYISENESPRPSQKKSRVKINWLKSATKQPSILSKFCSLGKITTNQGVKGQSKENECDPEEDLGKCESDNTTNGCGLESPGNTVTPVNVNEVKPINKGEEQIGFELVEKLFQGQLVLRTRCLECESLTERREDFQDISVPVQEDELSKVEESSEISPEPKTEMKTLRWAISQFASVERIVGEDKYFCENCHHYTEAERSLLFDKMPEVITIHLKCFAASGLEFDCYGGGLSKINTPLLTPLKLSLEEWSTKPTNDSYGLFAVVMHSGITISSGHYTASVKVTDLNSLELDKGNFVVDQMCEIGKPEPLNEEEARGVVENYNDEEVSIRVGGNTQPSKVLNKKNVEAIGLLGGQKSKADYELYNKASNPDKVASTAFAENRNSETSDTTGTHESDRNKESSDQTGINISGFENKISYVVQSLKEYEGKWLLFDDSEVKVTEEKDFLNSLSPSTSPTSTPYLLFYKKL
In short: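 Deubiquitinase activity followed as kinetic rhodamine fluorescence release from 150 nM Ub-Rho. 1 nM USP1/UAF1 with compound, after 15 min room-temperature preincubation, in HEPES pH 7.8 buffer containing TCEP, EDTA, BSA and Tween-20.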

[13] = at 17.2 µM (top of the series) unless noted
[14] = measured here: cell count channel max response
[15] = measured here: lipid channel max response
[16] = at 12.8 µM (top of the series), parasite line A
[17] = at 12.8 µM (top of the series), parasite line B
[18] = at 28.7 µM (top of the series), parasite line B

NC[C@@H]1O[C@H](O[C@H]2[C@H](O)[C@H](O[C@@H]3O[C@H](CO)[C@@H](O)[C@H](N)[C@@H]3O)[C@@H](N)C[C@H]2N)[C@@H](O)[C@H](O)[C@@H]1O
-1.61%: max response [8, 14]
-7%: max response [8, 15]
inactive: outcome [1] | activity change, negative = inhibition [2, 13] -3.83% | outcome [3] | Potency [4] > 20.6 µM | Potency [5] > 20.6 µM | Potency [6] | outcome [7] | activity change, negative = inhibition [8] -4.16% | outcome [9] | Potency [10] | activity, negative = inhibition [11, 16] 3.46% | activity, negative = inhibition [11, 17] 7.68% | Potency (C2A) | Potency (CP238) | Potency (CP252) | Potency (DIV14) | Potency (JCK) | Potency (N140) | Potency (SC27B) | Potency (W2)

CC(=O)O[C@@H]1C(=O)[C@@]2(C)[C@H](O)C[C@H]3OC[C@]3(OC(C)=O)[C@@H]2[C@H](OC(=O)c2ccccc2)[C@@]2(O)C[C@H](OC(=O)[C@@H](O)[C@@H](NC(=O)c3ccccc3)c3ccccc3)C(C)=C1C2(C)C (stereo in doubt)
inactive: outcome [1] | activity change, negative = inhibition ([2]; at 17.2 µM (top of the series)) 6.42% | activity change, negative = inhibition ([2]; at 38 µM (top of the series)) 6.57% | outcome [3] | Potency [4] > 46 µM and > 20.6 µM | Potency [5] > 46 µM and > 20.6 µM | Potency [6] | outcome [7] | activity change, negative = inhibition [8] -8.68%
-13.6%: max response [8, 15]
-5.62%: max response [8, 14]

C[C@H]1CC[C@@H]2[C@@H](C)[C@H]3[C@H](C[C@H]4[C@@H]5CC=C6C[C@@H](O[C@]7(O[C@H]8O[C@@H](C)[C@@H](O)[C@@H](O)[C@@H]8O)C[C@@H](O[C@@H]8O[C@H](CO)[C@@H](O)[C@H](O)[C@@H]8O)[C@@H](O)[C@H](CO)O7)CC[C@]6(C)[C@H]5CC[C@@]34C)N2C1
-8.96%: max response [8, 14]
-10.1%: max response [8, 15]
inactive: outcome [1] | outcome [3] | Potency [4] > 20.6 µM | Potency [5] > 20.6 µM | Potency [6] | outcome [7] | activity change, negative = inhibition [8] -0.703% | Potency [12]

NCc1ccccc1CC(=O)N[C@@H]1C(=O)N2C(C(=O)O)=C(CSc3nnnn3CC(=O)O)CS[C@@H]12
-14.4%: max response [8, 14]
inactive: outcome [1] | outcome [3] | Potency [4] > 20.6 µM | Potency [5] > 20.6 µM | Potency [6] | activity change, negative = inhibition [8] -0.0833% | outcome [9] | Potency [10] | activity, negative = inhibition [11, 16] 1.91% | activity, negative = inhibition [11, 17] -4.65% | Potency (C2A) | Potency (CP238) | Potency (CP252) | Potency (DIV14) | Potency (JCK) | Potency (N140) | Potency (SC27B) | Potency (W2)
-13.9%: max response [8, 15]

Nc1ccn([C@@H]2CC[C@H](CO)O2)c(=O)n1
-6.51%: max response [8, 15]
inactive: outcome [1] | activity change, negative = inhibition [2, 13] -7.49% | outcome [3] | Potency [6] | activity change, negative = inhibition [8] -3.47%
-4.3%: max response [8, 14]

c1ccc2c3c([nH]c2c1)[C@@H]1[C@H]2CC[C@H]([C@H]4CCCN[C@H]42)N1CC3
-3.2%: max response [8, 15]
inactive: outcome [1] | outcome [3] | Potency [4] > 20.6 µM | Potency [5] > 20.6 µM | Potency [6] | outcome [7] | activity change, negative = inhibition [8] -1.37%
0.348%: max response [8, 14]

OCCN1CCN(CCC=C2c3ccccc3Sc3ccc(Cl)cc32)CC1
inactive: outcome [1] | outcome [3] | Potency [5] > 20.6 µM | Potency [6] | activity change, negative = inhibition [8] -7.08% | outcome [9] | Potency [12] | Potency [10] | Potency (C2A) | Potency (CP238) | Potency (JCK) | Potency (SC27B)
-20.1%: max response [8, 15]
-13.2%: max response [8, 14]
active: Potency (W2) 0.721 µM

CC[C@H](Cc1c(I)cc(I)c(N)c1I)C(=O)O
-5.12%: max response [8, 15]
-5.23%: max response [8, 14]
inactive: outcome [1] | outcome [3] | Potency [4] > 20.6 µM | Potency [5] > 20.6 µM | Potency [6] | activity change, negative = inhibition [8] 0.772% | outcome [9] | Potency [12] | Potency [10] | activity, negative = inhibition [11, 16] 7.39% | activity, negative = inhibition [11, 17] 11.4% | Potency (C2A) | Potency (CP238) | Potency (CP252) | Potency (DIV14) | Potency (JCK) | Potency (N140) | Potency (SC27B)

O=C1O[C@@H]([C@@H](O)CO)[C@@H](O)[C@H]1O
8.38%: max response [8, 14]
inactive: outcome [1] | activity change, negative = inhibition [2, 13] -7.5% | outcome [3] | Potency [4] > 20.6 µM | Potency [5] > 20.6 µM | outcome [7] | activity change, negative = inhibition [8] -0.208% | outcome [9] | Potency [12] | Potency [10] | activity, negative = inhibition ([11]; at 28.7 µM (top of the series), parasite line A) -5.65% | activity, negative = inhibition [11, 18] 14.7% | Potency (C2A) | Potency (CP238) | Potency (CP252) | Potency (DIV14) | Potency (JCK) | Potency (N140) | Potency (SC27B) | Potency (W2)
7.66%: max response [8, 15]

C[C@@H]1[C@H]2CC[C@@H]3[C@@H]4CC=C5C[C@@H](N(C)C)CC[C@]5(C)[C@@H]4CC[C@@]32CN1C
-4.62%: max response [8, 14]
-8.59%: max response [8, 15]
inactive: outcome [1] | outcome [3] | Potency [4] > 20.6 µM | Potency [5] > 20.6 µM | Potency [6] | outcome [7] | activity change, negative = inhibition [8] -1.08%

COc1cc2nc(N3CCN(C(=O)[C@@H]4COc5ccccc5O4)CC3)nc(N)c2cc1OC
-1.61%: max response [8, 15]
inactive: outcome [1] | outcome [3] | Potency [6] | activity change, negative = inhibition [8] -1.08% | Potency [10] | activity, negative = inhibition [11, 18] -13.1% | Potency (C2A) | Potency (CP238) | Potency (CP252) | Potency (JCK) | Potency (SC27B)
-1.2%: max response [8, 14]
active: Potency (DIV14) 13.5 µM | Potency (W2) 5.36 µM

C[C@@H]1C[C@H](OC(=O)c2ccccc2O)CC(C)(C)C1
-8.27%: max response [8, 14]
-10.7%: max response [8, 15]
inactive: outcome [1] | outcome [3] | Potency [4] > 20.6 µM | Potency [5] > 20.6 µM | Potency [6] | outcome [7] | activity change, negative = inhibition [8] -2.75% | Potency [12]
